Screening data (PubChem BioAssay)
Compounds with a hit are over-represented: about 2.2% of the library has one in this group of screens.
CRFR2-BP ag: CRF-BP/CRF-R2 complex agonism; HEK293 CRF-R2/CRF-BP, calcium dye fluorescence (FLIPR); percent of saturating CRF peptide response; activation, % at 13.2 µM; 0.46% of 350,000 active; AID 588473;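 active = activation of at least 50%, plus an integration ratio under a set limit after plate pattern correction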
Cardiac RTF inh: cardiac RTF calcium desensitization; P19429+P45379; inhibition, % at 7.15 µM; AID 493244; 0.12% of 340,000 active; IANBD-labeled cardiac RTF, Ca2+ fluorescence;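 active = inhibition above the mean inhibition of all tested compounds plus 3 SD, cut at about 17% in these data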;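 also: assay run at fixed EC70 calcium of 1.6 mM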
Myeloid diff 2: compounds promoting myeloid differentiation. ER-HoxA9 myeloid progenitors, lysozyme-GFP differentiation, flow cytometry. calls only at 10 µM. 1% of 360,000 active. AID 624256;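 active = normalized GFP-positive differentiation at or above the plate's own cutoff, the solvent-only control mean plus 3 SD; inconclusive = no clear call, values can overlap the other calls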;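 also: cells exposed to compound for four days before flow analysis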
RTF Ca sens act: increases calcium sensitivity of human cardiac regulated thin filaments. P19429+P45379. IANBD-labeled TnC RTF fluorescence at EC20 calcium; 0% EC20 calcium, 100% full calcium. activation, % at 7.2 µM. 0.24% of 340,000 active;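 active = activation above the mean over all tested compounds plus 3 SD, cut at about 30% in these data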;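 also: rise in fluorescence read as greater calcium sensitivity of cardiac thin filaments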
CRFR2-BP antag: CRF-BP/CRF-R2 complex antagonism; 0.59% of 350,000 active; inhibition, % at 11.8 µM; HEK293 CRF-R2/CRF-BP, CRF-induced calcium fluorescence;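 active = inhibition of the ligand-induced calcium signal above about 50% at the single tested concentration, limit read from the data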
Large screens that a line does not name were inactive.

Cc1cc(NC(=O)COC(=O)C(Cc2ccccc2)NC(=O)c2ccco2)no1 (stereo not drawn)	CRFR2-BP ag 153
COc1ccc2c(C)cc(SCC(=O)N(C)C3CCS(=O)(=O)C3)nc2c1 (stereo not drawn)	Myeloid diff 2 active
O=c1oc2ccc(Br)cc2cc1-c1nc2ccccc2o1	none
Cc1cc(C)cc(NC(=O)c2ccc(N3C(=O)C4CCCCC4C3=O)cc2)c1 (stereo not drawn)	CRFR2-BP antag 75.3 (no result: Myeloid diff 2)
Cc1cc(C)c[n+](-c2[nH]c(=O)sc2/C=N/NC([S-])=Nc2ccccc2)c1	RTF Ca sens act 75
CCC(=O)NC(c1ccc(C)cc1)c1cc([N+](=O)[O-])c2cccnc2c1O (stereo not drawn)	none
COc1cc2[nH]c(=O)n(C3CCCCC3)c(=O)c2cc1OC	none
CC(=O)N1C(=O)C2(NCC(C)N2)c2ccccc21 (stereo not drawn)	none (no result: CRFR2-BP ag, Cardiac RTF inh, RTF Ca sens act, CRFR2-BP antag)
Cn1c(=O)c2nc3ccccc3nc2n(C)c1=O	none
CCN(C(=O)CSc1nc2ccc([N+](=O)[O-])cc2s1)c1c(N)n(Cc2ccccc2)c(=O)[nH]c1=O	none
CCc1ccc[n+](-c2[nH]c(=O)sc2/C=N/N=C(\N)[O-])c1	none
COc1cc(C(=O)NC2CC(C)(C)Cc3c2cnn3-c2ccccc2)cc(OC)c1OC (stereo not drawn)	CRFR2-BP antag 57.2
O=C(CN1C(=O)COc2ccc(Cl)cc21)Nc1ccc2c(c1)OCCO2	Myeloid diff 2 active
CC(C)N1C(=O)C(=O)N(CC(=O)N2c3ccccc3CC2C)C1=O (stereo not drawn)	none (no result: Cardiac RTF inh, RTF Ca sens act)
CN(C)c1ccc(/C=C/C(=O)c2cccc(Br)c2)cc1	CRFR2-BP ag 278, RTF Ca sens act 135
CCOc1ccc(N/C(N)=N/c2nc(C)cc(C)n2)cc1	CRFR2-BP ag 141
COc1cc(NC(=S)N2CCCCC2C)cc(OC)c1OC (stereo not drawn)	none
Cc1ccccc1Nc1nc(N)nc(COC(=O)c2cccc(S(=O)(=O)N(C)c3ccccc3)c2)n1	CRFR2-BP antag 51
Cc1cc(C)c(C)c(S(=O)(=O)N2CCN(c3ccc(O)cc3)CC2)c1C	none
N#Cc1c(N)n(-c2ccccc2N)c2nc3ccccc3nc12	none
Cc1ccc(NC(=O)COC(=O)CCc2c[nH]c3ccccc23)c(C)c1	CRFR2-BP antag 54
CN1CCN(/N=C/c2nc(-c3cccc([N+](=O)[O-])c3)n3ccccc23)CC1	CRFR2-BP ag 94
CC(=O)Nc1ccc(S(=O)(=O)NCCC(=O)OCC(=O)NCc2ccccc2)cc1	none
CCC(C)c1ccccc1N1CC(C(=O)N2CCN(S(=O)(=O)c3cccc([N+](=O)[O-])c3)CC2)CC1=O (stereo not drawn)	none
O=C(Oc1c(Br)cc([N+](=O)[O-])cc1Br)c1cccnc1	CRFR2-BP antag 68
CN(C)C(=O)c1ccc(NC(=O)COC(=O)C2(c3ccccc3)CCCC2)cc1	none
COc1ccc(CCn2c(C)cc(C(=O)CN3C(=O)C(=O)N(C4CCCC4)C3=O)c2C)cc1OC	none
CC1(C)N=C(N)N=C(N)N1c1cc(Cl)ccc1Cl	none (no result: Cardiac RTF inh, RTF Ca sens act)
O=C(COC(=O)c1cc(S(=O)(=O)N2CCOCC2)ccc1Cl)c1ccc[nH]1	Myeloid diff 2 active (no result: Cardiac RTF inh, RTF Ca sens act)
O=C(CCC(=O)c1cccs1)NCc1ccc(Cl)cc1	none
CN=C1SC(CC(=O)Nc2ccccc2F)C(=O)N1C (stereo not drawn)	none
O=C(NCCN1CCOCC1)c1ccc2c(c1)N(Cc1ccccc1F)C(=O)c1ccccc1S2	Myeloid diff 2 active
COC(=O)c1ccc(N/C=C/C(=O)c2ccccc2)cc1	none
O=C(OCCN1C(=O)c2ccccc2C1=O)c1cc(S(=O)(=O)N2CCOCC2)ccc1F	none
CC[C@]12c3[nH]c4ccc(OC)cc4c3CCN1C(=O)C(CC(=O)NCCCOC)C[C@@H]2C(=O)N1CCN(C(=O)c2ccco2)CC1 (stereo partly drawn)	CRFR2-BP antag 53
N/C(=N\OC(=O)COc1ccc(Br)cc1)c1ccncc1	CRFR2-BP antag 59
O=C(CCc1ccc(S(=O)(=O)N2CCOCC2)cc1)OCC(=O)c1ccccc1	RTF Ca sens act 37.0
O=C(NC1CCCN(C2Cc3ccccc3C2)C1)c1ccc(F)cc1Cl (stereo not drawn)	none
C/C(=N\NC(=O)c1ccc2c(c1)OCO2)c1ccc2c(c1)OCO2	none
COc1ccc(S(=O)(=O)N(CC(=O)NC2CCCCC2)c2ccc(F)cc2)cc1	none
Cc1ccc(C(=O)NC(=S)NNC(=O)c2cccc([N+](=O)[O-])c2)cc1	CRFR2-BP ag 79
CCCCc1ccc(S(=O)(=O)NC(=O)C2(C)CCN2C(=O)c2cccc(F)c2)cc1 (stereo not drawn)	none (no result: CRFR2-BP ag, Cardiac RTF inh, RTF Ca sens act, CRFR2-BP antag)
C#Cc1ccc([C@@H]2C=C(C(=O)N3CCOCC3)O[C@H](OCCCCO)C2)cc1	Myeloid diff 2 active
Cc1ccc(C2C3CN(C(C)C)CC=C3C(C#N)=C(N)C2(C#N)C#N)cc1 (stereo not drawn)	Myeloid diff 2 active, RTF Ca sens act 136
Cc1nn(C(C)C(=O)O)c(=O)c2ccccc12 (stereo not drawn)	CRFR2-BP antag 57
CCCCN(C(=O)c1ccc(-c2ccc([N+](=O)[O-])cc2)o1)c1c(N)n(CCCC)c(=O)[nH]c1=O	none (no result: Myeloid diff 2)
COc1ccc(OC)c(N=c2oc3cc(O)ccc3cc2C(N)=O)c1	Myeloid diff 2 inconclusive
Cc1c(O)c(CN2CCCCC2)cc2c1oc(=O)c1ccccc12	CRFR2-BP antag 58.6
COc1cc(/C=C/C(=O)/C=C(O)/C=C/c2ccc(O)c(OC)c2)ccc1O	CRFR2-BP ag 130.4
NS(=O)(=O)c1ccc(NC(=S)Nc2ccc(F)c(F)c2)cc1	CRFR2-BP antag 69
COc1cccc(C(C)NC(=O)Cc2cccs2)c1 (stereo not drawn)	none
CNC(=O)c1ccsc1NC(=O)CCS(=O)(=O)c1ccc(F)cc1	none
CC(C)c1cc(-c2cc(C(=O)NCc3ccccc3)on2)nc(NCC2CC2)n1	CRFR2-BP ag 96
COc1cccc2cc(-c3nc4ccccc4o3)c(=O)oc12	Myeloid diff 2 active
O=C1c2ccccc2-c2onc3c(N4CCN(CCO)CC4)cc(N4CCN(C(=O)c5ccco5)CC4)c1c23	Myeloid diff 2 active
Cc1ccc(C)c(/C=N/Nc2nc3ccccc3c(=O)n2O)c1	none (no result: Cardiac RTF inh, RTF Ca sens act)
O=C(OCCN1C(=O)c2cccc3c(N4CCOCC4)ccc(c23)C1=O)c1ccc(Cl)cc1	CRFR2-BP ag 366 (no result: Myeloid diff 2)
O=C(NCCCN1CCCCC1)C1CCN(S(=O)(=O)N2CCC3(CC2)OCCO3)CC1	none
CCc1nc2ccc(C(=O)Nc3cccc(NS(C)(=O)=O)c3)cn2c1N(C=O)CCC(C)C	Myeloid diff 2 active (no result: CRFR2-BP ag, Cardiac RTF inh, RTF Ca sens act, CRFR2-BP antag)
COC(=O)c1ccc(OCC(O)CN2C(=O)c3ccccc3S2(=O)=O)cc1 (stereo not drawn)	CRFR2-BP antag 58.2
Cc1nc(S(=O)(=O)Cc2ccccc2Cl)nc2c1CCC2	none
CN(C)C(CNC(=O)CCc1nc2cc(Cl)ccc2n(Cc2ccccc2)c1=O)c1ccccc1 (stereo not drawn)	none
CC(=O)c1cc(NC(=O)c2ccc(C)cc2)c(=O)oc1C	none
CN(c1ccc(C(=O)Nc2ccc3c(c2)OCCO3)cc1)S(C)(=O)=O	Myeloid diff 2 active
O=C(NCCSc1ccccn1)c1ccc(Cl)cc1	none
